In ChEMBL document CHEMBL2218924, “A broad activity screen in support of a chemogenomic map for kinase signalling research and drug discovery” (Biochem J, 2013):

The compounds below were run against T1, Serine/threonine-protein kinase ULK3 (Homo sapiens) (UniProt Q6PHR2). Settings: at 1 µM; call rule not given here.
T1 sequence (whole entry): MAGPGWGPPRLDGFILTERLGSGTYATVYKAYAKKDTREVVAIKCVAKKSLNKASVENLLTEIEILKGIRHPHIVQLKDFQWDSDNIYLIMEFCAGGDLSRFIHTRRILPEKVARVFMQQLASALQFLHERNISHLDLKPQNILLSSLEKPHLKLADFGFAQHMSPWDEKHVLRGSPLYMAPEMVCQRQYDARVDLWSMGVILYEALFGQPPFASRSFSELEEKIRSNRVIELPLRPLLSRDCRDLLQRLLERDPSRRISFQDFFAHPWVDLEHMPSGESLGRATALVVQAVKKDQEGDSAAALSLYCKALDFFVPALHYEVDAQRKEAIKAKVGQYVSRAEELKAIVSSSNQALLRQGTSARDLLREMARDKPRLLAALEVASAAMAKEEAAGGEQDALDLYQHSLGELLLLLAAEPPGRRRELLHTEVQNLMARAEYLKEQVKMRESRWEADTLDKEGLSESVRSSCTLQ

Compound	residual activity [%]
O=[N+]([O-])/C=C/c1ccc2c(c1)OCO2	111
O=C1Nc2ccc3ncsc3c2/C1=C/c1c[nH]cn1	42
c1cc(-c2cnn3cc(-c4ccc(OCCN5CCCCC5)cc4)cnc23)ccn1	84
O=c1[nH]c2ccccc2n1C1CCN(Cc2ccc(-c3nc4cc5[nH]cnc5cc4nc3-c3ccccc3)cc2)CC1	100
O=C1NC(=O)c2c1c1c3ccccc3n3c1c1c2c2ccccc2n1C1CCC3O1	58
COc1cc2ncnc(Nc3ccc(OCc4ccccc4)cc3)c2cc1OC	104
CC(C)[C@H](CO)Nc1nc(Nc2cccc(Cl)c2)c2ncn(C(C)C)c2n1	39
CCn1cnc2c(Nc3cccc(Cl)c3)nc(N[C@@H]3CCCC[C@@H]3N)nc21	40
COC(=O)[C@@]1(O)C[C@H]2O[C@]1(C)n1c3ccccc3c3c4c(c5c6ccccc6n2c5c31)C(=O)NC4	0
C[S+]([O-])c1ccc(-c2nc(-c3ccc(F)cc3)c(-c3ccncc3)[nH]2)cc1 (centres undefined)	104
CC(C)(C)c1cc(C=C(C#N)C#N)cc(Br)c1O	110
COc1ccc2c(c1)/C(=C/c1cnc[nH]1)C(=O)N2	80
COc1cc(OC)c(/C=C2\C(=O)Nc3ccccc32)c(OC)c1	95
N/C(=N\[N+](=O)[O-])N/N=C\c1ccc(-c2cccc([N+](=O)[O-])c2)o1	92

The compounds below were run against T1, Serine/threonine-protein kinase ULK3 (Homo sapiens). Settings: at 10 µM.

Compound	residual activity [%]
COc1ccc2c(c[n+](C)c3c4cc5c(cc4ccc23)OCO5)c1OC	96
O=[N+]([O-])/C=C/c1ccc2c(c1)OCO2	91
O=C1Nc2ccc3ncsc3c2/C1=C/c1c[nH]cn1	7
c1cc(-c2cnn3cc(-c4ccc(OCCN5CCCCC5)cc4)cnc23)ccn1	48
O=c1[nH]c2ccccc2n1C1CCN(Cc2ccc(-c3nc4cc5[nH]cnc5cc4nc3-c3ccccc3)cc2)CC1	95
O=C1NC(=O)c2c1c1c3ccccc3n3c1c1c2c2ccccc2n1C1CCC3O1	58
COc1cc2ncnc(Nc3ccc(OCc4ccccc4)cc3)c2cc1OC	69
CC(C)[C@H](CO)Nc1nc(Nc2cccc(Cl)c2)c2ncn(C(C)C)c2n1	7
CCn1cnc2c(Nc3cccc(Cl)c3)nc(N[C@@H]3CCCC[C@@H]3N)nc21	8
COC(=O)[C@@]1(O)C[C@H]2O[C@]1(C)n1c3ccccc3c3c4c(c5c6ccccc6n2c5c31)C(=O)NC4	1
C[S+]([O-])c1ccc(-c2nc(-c3ccc(F)cc3)c(-c3ccncc3)[nH]2)cc1 (centres undefined)	104
CC(C)(C)c1cc(C=C(C#N)C#N)cc(Br)c1O	99
COc1ccc2c(c1)/C(=C/c1cnc[nH]1)C(=O)N2	23
COc1cc(OC)c(/C=C2\C(=O)Nc3ccccc32)c(OC)c1	95
N/C(=N\[N+](=O)[O-])N/N=C\c1ccc(-c2cccc([N+](=O)[O-])c2)o1	88

These compounds were tested against Serine/threonine-protein kinase VRK2 (Homo sapiens) (UniProt Q86Y07). Settings: at 1 µM.
Chain of Serine/threonine-protein kinase VRK2 (Homo sapiens) (Q86Y07 whole entry): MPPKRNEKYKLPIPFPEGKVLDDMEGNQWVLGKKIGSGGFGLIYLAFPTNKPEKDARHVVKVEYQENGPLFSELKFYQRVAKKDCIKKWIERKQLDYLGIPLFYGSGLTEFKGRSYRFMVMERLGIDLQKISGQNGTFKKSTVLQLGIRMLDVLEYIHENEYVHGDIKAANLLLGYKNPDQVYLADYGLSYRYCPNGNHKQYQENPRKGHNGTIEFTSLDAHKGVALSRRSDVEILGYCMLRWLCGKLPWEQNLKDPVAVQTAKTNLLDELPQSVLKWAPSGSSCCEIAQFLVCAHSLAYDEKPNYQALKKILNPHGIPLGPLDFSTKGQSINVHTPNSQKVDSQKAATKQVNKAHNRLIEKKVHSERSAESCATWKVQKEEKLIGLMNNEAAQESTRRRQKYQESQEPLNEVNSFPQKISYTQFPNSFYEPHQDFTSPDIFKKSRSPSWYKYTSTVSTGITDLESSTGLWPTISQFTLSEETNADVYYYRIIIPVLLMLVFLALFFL

Compound	residual activity
COc1ccc2c(c[n+](C)c3c4cc5c(cc4ccc23)OCO5)c1OC	110% (inactive)
O=C1c2ccccc2-c2nc3nnnn3nc21	116% (inactive)
O=[N+]([O-])/C=C/c1ccc2c(c1)OCO2	101% (inactive)
O=C1Nc2ccc3ncsc3c2/C1=C/c1c[nH]cn1	75% (inactive)
CN[C@@H]1C[C@H]2O[C@@](C)([C@@H]1OC)n1c3ccccc3c3c4c(c5c6ccccc6n2c5c31)C(=O)NC4	108% (inactive)
c1cc(-c2cnn3cc(-c4ccc(OCCN5CCCCC5)cc4)cnc23)ccn1	119% (inactive)
O=c1[nH]c2ccccc2n1C1CCN(Cc2ccc(-c3nc4cc5[nH]cnc5cc4nc3-c3ccccc3)cc2)CC1	109% (inactive)
COc1cc2ncnc(Nc3ccc(OCc4ccccc4)cc3)c2cc1OC	112% (inactive)
CC(C)[C@H](CO)Nc1nc(Nc2cccc(Cl)c2)c2ncn(C(C)C)c2n1	85% (inactive)
CCc1nc(-c2ccc(OC)cc2)[nH]c1-c1ccncc1	113% (inactive)
CCn1cnc2c(Nc3cccc(Cl)c3)nc(N[C@@H]3CCCC[C@@H]3N)nc21	94% (inactive)
COC(=O)[C@@]1(O)C[C@H]2O[C@]1(C)n1c3ccccc3c3c4c(c5c6ccccc6n2c5c31)C(=O)NC4	100% (inactive)
C[S+]([O-])c1ccc(-c2nc(-c3ccc(F)cc3)c(-c3ccncc3)[nH]2)cc1 (centres undefined)	114% (inactive)
CC(C)(C)c1cc(C=C(C#N)C#N)cc(Br)c1O	101% (inactive)
COc1cc(OC)c(/C=C2\C(=O)Nc3ccccc32)c(OC)c1	83% (inactive)

Each compound was assayed against Serine/threonine-protein kinase VRK2 (Homo sapiens) (UniProt Q86Y07). Settings: at 10 µM.

Compound	residual activity [%]
COc1ccc2c(c[n+](C)c3c4cc5c(cc4ccc23)OCO5)c1OC	91
O=C1c2ccccc2-c2nc3nnnn3nc21	102
O=[N+]([O-])/C=C/c1ccc2c(c1)OCO2	91
O=C1Nc2ccc3ncsc3c2/C1=C/c1c[nH]cn1	26
CN[C@@H]1C[C@H]2O[C@@](C)([C@@H]1OC)n1c3ccccc3c3c4c(c5c6ccccc6n2c5c31)C(=O)NC4	90
O=c1[nH]c2ccccc2n1C1CCN(Cc2ccc(-c3nc4cc5[nH]cnc5cc4nc3-c3ccccc3)cc2)CC1	93
COc1cc2ncnc(Nc3ccc(OCc4ccccc4)cc3)c2cc1OC	97
CC(C)[C@H](CO)Nc1nc(Nc2cccc(Cl)c2)c2ncn(C(C)C)c2n1	30
CCc1nc(-c2ccc(OC)cc2)[nH]c1-c1ccncc1	101
CCn1cnc2c(Nc3cccc(Cl)c3)nc(N[C@@H]3CCCC[C@@H]3N)nc21	48
COC(=O)[C@@]1(O)C[C@H]2O[C@]1(C)n1c3ccccc3c3c4c(c5c6ccccc6n2c5c31)C(=O)NC4	101
C[S+]([O-])c1ccc(-c2nc(-c3ccc(F)cc3)c(-c3ccncc3)[nH]2)cc1 (centres undefined)	96
CC(C)(C)c1cc(C=C(C#N)C#N)cc(Br)c1O	105
COc1ccc2c(c1)/C(=C/c1cnc[nH]1)C(=O)N2	66
COc1cc(OC)c(/C=C2\C(=O)Nc3ccccc32)c(OC)c1	32
